# This is part of a sample that, as a whole, favours compounds with a hit. Of some 83,000 tested, about 20% had one in any assay.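 Single-concentration screen, 48 h exposure, 96-well plates. Endpoint: percent growth. Below 10 = active.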 Calls of active or inactive are those of the source.
# Tested on: PC-3 prostate
# Experiment: NCI-60 one-dose screen, 48 h (100 = growth as untreated, 0 = no growth, -100 = all killed)
# Details: 10 µM unless noted
row,SMILES,growth
1,COc1ccccc1/C=C/C1=C(C)CCC(c2ccccc2OC)C1C (stereo not given),-33.2% (active)
2,COc1cc(OCc2cccc(-c3ccc4c(c3)OCCO4)c2C)cc(OC)c1C=O,65.5% (inactive)
3,COc1ccccc1-c1nc2ccc3[nH]ncc3c2c2c1CCCC2,82% (inactive)
4,CC(=O)OCCOc1cc(Cl)c(Cl)cc1Cl,98.3% (inactive)
5,CC1(C)CC(=O)C2=C(C1)OC(C(=O)c1ccccc1)C2c1cccc(Oc2ccccc2)c1 (stereo not given),24% (inactive)
6,CC1OC(C(=O)N2CCN(CCO)CC2)CC1COC1CCCCC1 (stereo not given),92.3% [50 µM] (inactive)
7,COc1ccccc1NC(=O)n1c(=O)cc(C)c2ccc(O)cc21,99.9% (inactive)
8,COc1ccc2c(c1)C(c1c[nH]c3ccccc13)(c1c[nH]c3ccccc13)CCO2,31% (inactive)
9,CC(C)(C)n1cc(-c2ccnc(NCCNS(=O)(=O)c3cccc4ccccc34)c2)c(-c2cccc(O)c2)n1,59% (inactive)
10,COc1cc(C2=Nc3c(N)nc(N)nc3NC(c3cccc(Nc4ccnc5cc(C(F)(F)F)ccc45)c3)C2)cc(OC)c1OC (stereo not given),58.5% (inactive)
11,Nc1nc(=O)n([C@H]2CC=C(CO)O2)cc1F,92.1% (inactive)
12,CS(=O)(=O)c1ccc(/C(=N/NC(N)=S)c2ccc(F)cc2)cc1,103% (inactive)
13,O=c1n(C2OC(CO)C(O)C2O)ccc2nccn12 (stereo not given),104% (inactive)
14,Cc1c(N2CCCCC2)[nH]c2ccccc12,70.5% (inactive)
15,O=C1CCc2c(sc3[nH]c(=S)n(-c4cc(C(F)(F)F)cc(C(F)(F)F)c4)c(=O)c23)C1,-38.4% (active)

# Source: PubChem BioAssay (NCI)
